# Assay outcomes deposited in PubChem BioAssay by The Scripps Research Institute Molecular Screening Center.
# hgDAF-12 ag: H. glycines DAF-12 receptor agonists, primary screen, cell-based, luminescence, HEK293, GAL4 fusion, UAS-luciferase | Nuclear hormone receptor DAF-12 (Heterodera glycines), GAL4 fusion | AID 687014, 2013 | activation, % at 6.8 µM | actives 1.8% (n = 370,000) | HEK293 GAL4-hgDAF12 UAS-luciferase reporter, agonist luminescence; normalized to butyrate control;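 active means activation above a cutoff set at the mean of all screened compounds plus 3 SD, cut at about 10% in these data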;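 further: 0% = DMSO wells and 100% = sodium butyrate wells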
# DAX1 inh-1: DAX1 (NR0B1) inhibitors, primary screen, cell-based, HEK293, Gal4-DAX1, luciferase luminescence. Nuclear receptor subfamily 0 group B member 1 (Homo sapiens), P51843. HEK293 Gal4-DAX1 luciferase reporter. inhibition, % at 6.75 µM. actives 0.99% (n = 340,000). AID 504766, 2011;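 active means inhibition above the mean over all tested compounds plus 3 SD, cut at about 4.2% in these data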;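 further: 0% = DAX1-transfected cells with DMSO and 100% = empty-vector control cells with DMSO; inhibition shows as a rise in luminescence from relieved DAX1 repression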
# Target sequence (P51843 207-470 limits assumed): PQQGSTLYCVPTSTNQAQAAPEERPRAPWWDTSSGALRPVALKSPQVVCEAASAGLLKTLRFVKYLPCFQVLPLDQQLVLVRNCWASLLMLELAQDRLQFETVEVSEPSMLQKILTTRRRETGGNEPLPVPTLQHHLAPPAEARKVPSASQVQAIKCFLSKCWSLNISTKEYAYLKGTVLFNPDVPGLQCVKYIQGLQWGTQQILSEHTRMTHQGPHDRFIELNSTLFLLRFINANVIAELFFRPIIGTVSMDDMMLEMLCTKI
# ssDAF-12 act: S. stercoralis DAF-12 nuclear receptor activators, primary screen, cell-based, luminescence, HEK293, GRIP1 co-expression, lit1-tk-luc; Nuclear hormone receptor DAF-12 (Strongyloides stercoralis); HEK293 ssDAF-12/GRIP1 lit1-tk-luc reporter; % of 3 µM dafachronic acid response; activation, % at 6.8 µM; actives 1% (n = 370,000); AID 652126, 2013;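 active means activation above the mean over all tested compounds plus 3 SD, cut at about 0.9% in these data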;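 further: 0% = DMSO-only wells and 100% = 3 µM delta7-dafachronic acid wells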
# hcDAF12 agonist: H. contortus DAF-12 nuclear receptor activators, primary screen, cell-based, luminescence, HEK293, lit1-tk-luc reporter; HEK293 hcDAF-12 lit1-tk-luc reporter; 0% DMSO, 100% Δ7-dafachronic acid; activation, % at 6.8 µM; actives 1.4% (n = 370,000); AID 652067, 2013;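 active means activation above the mean of all tested compounds plus 3 SD, cut at about 5.5% in these data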;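 further: 100% = response to 3 µM Δ7-dafachronic acid high control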
# DAX1 inh-2: DAX1 (NR0B1) inhibitors on StAR promoter, primary screen, cell-based, luminescence, SF-1 (NR5A1), full-length DAX-1; HEK293T StAR-luciferase reporter, SF-1/DAX-1 repression relief; actives 1.1% (n = 370,000); inhibition, % at 6.8 µM;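 active means inhibition above the mean over all tested compounds plus 3 SD, cut at about 3.6% in these data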;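 further: 0% = DAX-1 cells with DMSO and 100% = cells lacking DAX-1 with DMSO; higher inhibition means more luminescence from relief of DAX-1 repression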
# The depositor's hits bear a star; . = no result shown. Sampled rows, rich in hits. Any-hit rate of the full collection: about 4.1%.
SMILES,hgDAF-12 ag,DAX1 inh-1,ssDAF-12 act,hcDAF12 agonist,DAX1 inh-2
O=C(N=Nc1c(O)[nH]c2c(Cl)cc(Cl)cc12)c1ccccc1O,5,.,-1,1,1
COc1ccc(C)c2sc(=NC(=O)c3ccc(C(C)=O)cc3)n(C)c12,13*,4.7*,0,2,2
N/C(=N\OC(=O)c1ccc(Cl)cc1Cl)c1ccncc1,7,-1,-1,1,1
CCCc1nc2c3ccccc3ccn2c1CC(C)(C)C,0,.,0,2,0
COC(=O)[C@]12C[C@H](CC(=O)NCC3CCCCC3)C(=O)N(CCc3ccc(OC)c(OC)c3)C1=C[C@H](C(C)(C)C)O[C@@H]2C,1,.,-1,-1,0
CCc1ccccc1NC(=O)C1C2C=CC(O2)C1C(=O)O (centres undefined),0,2,0,1,0
CCC1(C)CC(C#N)(C#N)C(=O)NC1=O (centres undefined),1,.,-2,-2,-1
CN(C)CCN1C(=O)c2cccc3cc([N+](=O)[O-])cc(c23)C1=O,-5,6.9*,0,6.5*,-7
COC(=O)[C@]12C[C@H](CC(=O)NCCc3ccccc3OC)C(=O)N(Cc3ccc(Cl)cc3Cl)C1=C[C@H](C1CCCC1)O[C@@H]2C,1,.,-1,-3,-1
Cc1sc2nc(-c3cccnc3)nc(Cl)c2c1-c1ccccc1,3,4.3*,-1,-4,0
COC(=O)[C@]12C=CCN1[C@H](c1ccc(OC)c(OC)c1)c1c(c3ccccc3n1S(=O)(=O)c1ccc(C)cc1)C2,2,.,3.8*,1,1
CC1C(=O)N(Cc2cn(CCC3OCCCO3)nn2)CCS(=O)(=O)N1Cc1ccc(-c2ccc(Cl)cc2)cc1 (centres undefined),-5,0,-1,-3,-3
CC1(NC(=O)Nc2cccc(Br)c2)CCS(=O)(=O)C1 (centres undefined),-1,5.2*,0,-1,0
CC1=NN(C(=O)CCc2ccc3c(c2)OCO3)C(O)(C(F)(F)F)C1 (centres undefined),-1,1,9.7*,-1,-1
CC(OC(=O)Cc1c(F)cccc1Cl)C(=O)NCCC1=CCCCC1 (centres undefined),0,-1,-1,-2,-1
CC(C)Cn1c(SCC(=O)NC2CC2)nc2ccccc21,2,1,-1,0,0
CCCCN(C(=O)c1ccc2c(c1)OCO2)C1CCS(=O)(=O)C1 (centres undefined),-2,2,-1,0,2
CC1CCCCN1C(=O)c1ccc(CNC(=O)c2cccc(Br)c2)cc1 (centres undefined),1,.,0,-2,-1
Cc1ccc(C(=O)C(OC(=O)CCC(=O)Nc2cccc(C)c2)c2ccccc2)cc1 (centres undefined),0,4.7*,0,0,0
Cc1cccc(C)c1NC(=O)[C@H]1CC(=O)O[C@@H]1c1ccccc1,-1,.,-1,0,-1
CCOc1ccccc1NC(=O)c1cc2ccccc2oc1=O,1,2,-1,1,0
c1csc(-c2nc3ccccc3s2)c1,7,4.6*,-1,2,0
CN(c1ccc(OCC(=O)OCC(=O)c2c(N)n(C)c(=O)n(C)c2=O)cc1)S(=O)(=O)c1ccc2ccccc2c1,0,1,-1,-2,0
NC(=O)c1c(N)[nH]c(C(=O)c2ccccc2)c1-c1cccc2ccccc12,3,.,1.0*,2,.
O=C(CSc1ncccn1)c1ccccc1Br,3,4.3*,-1,0,0
SMILES,hgDAF-12 ag,DAX1 inh-1,ssDAF-12 act,hcDAF12 agonist,DAX1 inh-2
COc1ccc(C2SCC(C(=O)O)N2C(C)=O)cc1OC (centres undefined),0,8.4*,-1,4,0
O=C(NC(=S)NCc1nc2ccccc2[nH]1)c1ccc(F)cc1,10*,0,0,2,1
COCC(=O)N1CCCc2ccccc21,4,0,0,6.3*,0
COc1ccc(C(=O)C[n+]2cc(Br)cc3ccccc32)cc1[N+](=O)[O-],2,-1,1.0*,5.9*,0
COc1ccc(S[C@]2(C(=O)NCCc3ccccc3)CC(=O)N[C@@H]2c2ccc(OC)cc2)cc1,-3,.,-2,-3,0
O=Cc1ccc2noc(-c3ccc(Cl)cc3)c2c1,9,0,-1,6.5*,1
CCCC[C@H](C(=O)N(C)c1ccccc1)[C@@H](O)c1ccc(C(C)=O)cc1,0,.,-1,-4,0
S=C(Nc1ccc2c(c1)OCO2)N1CCN(Cc2ccco2)CC1,11*,1,0,2,3
CC(C)Cn1cc(C(=O)NCCCN2CCC(C)CC2)c2c3ccccc3n(C)c2c1=O,-2,5.3*,-1,3,2
CCN1CCCC1CNS(=O)(=O)c1cccc(C(F)(F)F)c1 (centres undefined),3,0,-2,1,1
COCCCNC(=O)c1oc(=O)c2ccccc2c1-c1ccc(C)cc1,2,.,-1,-2,0
COc1ccc(S(=O)(=O)Nc2ccc(C(N)=O)cc2)cc1C(=O)N1CCCCCC1,1,-1,-1,0,0
C#CCNC(=O)C[C@H]1C[C@@]2(C(=O)OC)C(=C[C@H](C(C)(C)C)O[C@@H]2C)N(Cc2ccc(Cl)cc2Cl)C1=O,-1,.,-1,-3,0
CCCN1CCc2c(sc(NC(=S)NC(=O)c3ccccc3)c2C#N)C1,5,4.8*,-2,3,3
CCOc1ccc(/C=N/O)cc1,3,0,-1,1,-1
CCN1CCN(CC(=O)c2c[nH]c3ccccc23)CC1,-2,0,1,5.6*,1
COc1ccc(-c2csc(Nc3ncccc3C)n2)cc1OC,5,0,-1,0,0
CC(Oc1ccc(Cl)cc1Cl)C(=O)NNC(=O)c1ccncc1 (centres undefined),-1,4.8*,0,-1,0
COc1ccc(-c2cnc3ccccc3n2)cc1NC(=O)CNC(=O)c1ccccc1,6,1,1.2*,2,3
O=C(Nc1ccccc1)C1=C[C@@H](c2ccc(Br)cc2)C[C@@H](OCCCCO)O1,5,1,0,2,0
Cc1ccccc1NCC(=O)N/N=C/c1ccc[nH]1,0,.,-1,-3,.
CCOC(=O)Cn1cc(CN2C(C(=O)OC)CN(Cc3ccc(C)cc3)CCS2(=O)=O)nn1 (centres undefined),-3,.,-1,2,0
C[C@H]1C2CC(OC(=O)NCc3ccc(Cl)cc3)C(C2)[C@H]2CCCCN21 (some centres undefined),1,.,-1,-1,1
Cc1ccccc1NC(=O)CN(C)S(=O)(=O)c1ccc2c(c1)n(C)c(=O)c(=O)n2C,-3,1,-1,0,0
